{"source": "PubChem BioAssay (EPA / NIEHS)", "note": "Inconclusive results are not listed. The source made the active and inactive calls. The calls were made as follows: active = hit-call score of the fitted dose curve at least 0.9, where 1 is the maximum; inconclusive = response in the unintended direction; inactive = score below 0.9.", "data": [{"read-out": "ABC Transporter (ABCB1), ABCB1 (gene 5243)", "experiment": "CLD_ABCB1_24hr: CellzDirect (CLD) Gene Expression Assay for ABC Transporter (ABCB1) at 24 hours (AID 2283684)", "procedure,_shortened": "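ABCB1 mRNA induction versus 0.2% DMSO vehicle was read by qNPA chemiluminescence at 24 h. Cultured human hepatocytes from two donor preparations received daily fresh dosing, and phase-contrast cytotoxicity calls were annotated alongside the data.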", "values": [{"molecule": "O=c1n(Cl)c(=O)n(Cl)c(=O)n1Cl", "outcome": "inactive"}, {"molecule": "CCOc1cc(C(C)(C)C)ccc1C1COC(c2c(F)cccc2F)=N1", "note": "(stereo not drawn)", "outcome": "inactive"}, {"molecule": "O=C1C2CC=CCC2C(=O)N1SC(Cl)(Cl)Cl", "note": "(stereo not drawn)", "outcome": "inactive"}, {"molecule": "C=CCOC(=O)C(C)(C)OC(=O)c1cc(-n2c(=O)cc(C(F)(F)F)n(C)c2=O)ccc1Cl", "outcome": "inactive"}, {"molecule": "CCCCOCN(C(=O)CCl)c1c(CC)cccc1CC", "outcome": "inactive"}, {"molecule": "O=P(O)(O)CCCl", "outcome": "inactive"}, {"molecule": "Cn1c(-c2ccccc2)cc(-c2ccccc2)[n+]1C", "outcome": "inactive"}, {"molecule": "CC(C)NC(=O)N1CC(=O)N(c2cc(Cl)cc(Cl)c2)C1=O", "outcome": "inactive"}, {"molecule": "CC1(C)CON(Cc2ccccc2Cl)C1=O", "outcome": "inactive"}]}, {"read-out": "Broad substrate specificity ATP-binding cassette transporter ABCG2 (Homo sapiens) (UniProt Q9UNQ0)", "experiment": "CLD_ABCG2_24hr: CellzDirect (CLD) Gene Expression Assay for ABC Transporter (ABCG2) at 24 hours (AID 2283685)", "procedure,_shortened": "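ABCG2 mRNA induction, read as gain of chemiluminescent signal over 0.2% DMSO, was measured by quantitative nuclease protection at 24 h. Cultured human liver hepatocytes were given fresh dosing solutions of test chemicals at several concentrations each day.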", "values": [{"molecule": "CSC(=O)c1c(C(F)F)nc(C(F)(F)F)c(C(=O)SC)c1CC(C)C", "outcome": "inactive"}, {"molecule": "N#CN=C1SCCN1Cc1ccc(Cl)nc1", "outcome": "inactive"}, {"molecule": "COc1ccc(-c2ccccc2)cc1NNC(=O)OC(C)C", "outcome": "inactive"}, {"molecule": "CC1(C)CON(Cc2ccccc2Cl)C1=O", "outcome": "inactive"}]}, {"read-out": "Cytochrome P450 2B6 (Homo sapiens) (UniProt P20813)", "experiment": "CLD_CYP2B6_24hr: CellzDirect (CLD) Gene Expression Assay for xenobiotic metabolism (CYP2B6) at 24 hours (AID 2283686)", "procedure,_shortened": "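qNPA chemiluminescent measurement of mRNA at 24 hours in human primary hepatocyte cultures from two donor preparations, with daily fresh dosing and 0.2% DMSO vehicle as baseline. Morphology-based cytotoxicity flagged yes/no.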", "values": [{"molecule": "CC(C)Oc1cccc(NC(=O)c2ccccc2C(F)(F)F)c1", "AC50": "4.95 µM (active)"}, {"molecule": "CCOc1cc(C(C)(C)C)ccc1C1COC(c2c(F)cccc2F)=N1", "note": "(stereo not drawn)", "AC50": "1.9 µM (active)"}, {"molecule": "CCCCOCN(C(=O)CCl)c1c(CC)cccc1CC", "AC50": "1.11 µM (active)"}, {"molecule": "COP(=S)(OC)SCn1nnc2ccccc2c1=O", "AC50": "4.46 µM (active)"}, {"molecule": "CC(C)(C)C(=O)C(Oc1ccc(Cl)cc1)n1cncn1", "note": "(stereo not drawn)", "AC50": "4.5 µM (active)"}, {"molecule": "O=P(O)(O)CCCl", "outcome": "inactive"}, {"molecule": "CN=C=S", "outcome": "inactive"}, {"molecule": "CS(=O)(=O)c1ccc(C(=O)C2C(=O)CCCC2=O)c([N+](=O)[O-])c1", "outcome": "inactive"}, {"molecule": "COC(=O)N(C(=O)N1CO[C@@]2(C(=O)OC)Cc3cc(Cl)ccc3C2=N1)c1ccc(OC(F)(F)F)cc1", "AC50": "1.9 µM (active)"}, {"molecule": "CCNP(=S)(OC)O/C(C)=C/C(=O)OC(C)C", "note": "(stereo not drawn)", "AC50": "0.981 µM (active)"}, {"molecule": "N#CN=C1SCCN1Cc1ccc(Cl)nc1", "AC50": "11.6 µM (active)"}, {"molecule": "COc1ccc(-c2ccccc2)cc1NNC(=O)OC(C)C", "AC50": "4.09 µM (active)"}]}, {"read-out": "Cytochrome P450 3A4 (Homo sapiens) (UniProt P08684)", "experiment": "CLD_CYP3A4_24hr: CellzDirect (CLD) Gene Expression Assay for xenobiotic metabolism (CYP3A4) at 24 hours (AID 2283689)", "procedure,_shortened": "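CYP3A4 mRNA induction read by quantitative nuclease protection (chemiluminescence) 24 hr after dosing. Cultured human hepatocytes (two donor preparations) treated daily, vehicle 0.2% DMSO; phase-contrast morphology annotates cytotoxicity.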", "values": [{"molecule": "O=c1n(Cl)c(=O)n(Cl)c(=O)n1Cl", "outcome": "inactive"}, {"molecule": "CS(=O)(=O)c1cc(C(F)(F)F)ccc1C(=O)c1cnoc1C1CC1", "AC50": "9.79 µM (active)"}, {"molecule": "COP(=O)(OC)O/C(C)=C/C(=O)N(C)C", "outcome": "inactive"}, {"molecule": "CO/N=C(/C1=NOCCO1)c1ccccc1Oc1ncnc(Oc2ccccc2Cl)c1F", "outcome": "inactive"}, {"molecule": "CCOc1cc(C(C)(C)C)ccc1C1COC(c2c(F)cccc2F)=N1", "note": "(stereo not drawn)", "AC50": "1.9 µM (active)"}, {"molecule": "C=CCOC(=O)C(C)(C)OC(=O)c1cc(-n2c(=O)cc(C(F)(F)F)n(C)c2=O)ccc1Cl", "AC50": "0.47 µM (active)"}, {"molecule": "Nc1c(Cl)c(Cl)nc(C(=O)O)c1Cl", "outcome": "inactive"}, {"molecule": "CC(C)N1C(=O)c2ccccc2NS1(=O)=O", "outcome": "inactive"}, {"molecule": "Clc1cccc(C(Cl)(Cl)Cl)n1", "outcome": "inactive"}, {"molecule": "Clc1nc(Cl)nc(Nc2ccccc2Cl)n1", "outcome": "inactive"}, {"molecule": "CCCCOCN(C(=O)CCl)c1c(CC)cccc1CC", "outcome": "inactive"}, {"molecule": "COP(=S)(OC)SCn1nnc2ccccc2c1=O", "AC50": "20 µM (active)"}, {"molecule": "O=C(O)c1c(Cl)ccc2cc(Cl)cnc12", "outcome": "inactive"}, {"molecule": "Cc1cnc(C2=NC(C)(C(C)C)C(=O)N2)c(C(=O)O)c1", "note": "(stereo not drawn)", "outcome": "inactive"}, {"molecule": "CC(C)(C)C(=O)C(Oc1ccc(Cl)cc1)n1cncn1", "note": "(stereo not drawn)", "AC50": "1.63 µM (active)"}, {"molecule": "O=P(O)(O)CCCl", "outcome": "inactive"}, {"molecule": "CN=C=S", "outcome": "inactive"}, {"molecule": "CSC(=O)c1c(C(F)F)nc(C(F)(F)F)c(C(=O)SC)c1CC(C)C", "AC50": "2.07 µM (active)"}, {"molecule": "CCOc1nc(C(Cl)(Cl)Cl)ns1", "outcome": "inactive"}, {"molecule": "CS(=O)(=O)c1ccc(C(=O)C2C(=O)CCCC2=O)c([N+](=O)[O-])c1", "outcome": "inactive"}, {"molecule": "C=C(C)CN(CC)c1c([N+](=O)[O-])cc(C(F)(F)F)cc1[N+](=O)[O-]", "AC50": "5.33 µM (active)"}, {"molecule": "Cn1c(-c2ccccc2)cc(-c2ccccc2)[n+]1C", "outcome": "inactive"}, {"molecule": "COC(=O)N(C(=O)N1CO[C@@]2(C(=O)OC)Cc3cc(Cl)ccc3C2=N1)c1ccc(OC(F)(F)F)cc1", "AC50": "6.53 µM (active)"}, {"molecule": "CCNP(=S)(OC)O/C(C)=C/C(=O)OC(C)C", "note": "(stereo not drawn)", "AC50": "1.94 µM (active)"}, {"molecule": "COP(=S)(OC)Oc1ccc([N+](=O)[O-])c(C)c1", "AC50": "16.6 µM (active)"}, {"molecule": "N#CN=C1SCCN1Cc1ccc(Cl)nc1", "AC50": "10.9 µM (active)"}, {"molecule": "COc1ccc(-c2ccccc2)cc1NNC(=O)OC(C)C", "outcome": "inactive"}, {"molecule": "CC(C)NC(=O)N1CC(=O)N(c2cc(Cl)cc(Cl)c2)C1=O", "AC50": "9.31 µM (active)"}, {"molecule": "OC(c1ccc(Cl)cc1)(c1ccc(Cl)cc1)C(Cl)(Cl)Cl", "AC50": "4.09 µM (active)"}, {"molecule": "CC1(C)CON(Cc2ccccc2Cl)C1=O", "AC50": "20 µM (active)"}]}, {"read-out": "HMG-CoA synthase (HMGCS2), HMGCS2 (gene 3158)", "experiment": "CLD_HMGCS2_24hr: CellzDirect (CLD) Gene Expression Assay for HMG-CoA synthase (HMGCS2) at 24 hours (AID 2283691)", "procedure,_shortened": "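qNPA with S1 nuclease digestion and chemiluminescent detection gave HMGCS2 transcript levels, fitted upward against 0.2% DMSO vehicle. Cultured human hepatocytes (two donors) received fresh compound daily and were harvested at 24 h; phase-contrast morphology flagged cytotoxicity.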", "values": [{"molecule": "COP(=O)(OC)O/C(C)=C/C(=O)N(C)C", "outcome": "inactive"}, {"molecule": "Nc1c(Cl)c(Cl)nc(C(=O)O)c1Cl", "outcome": "inactive"}, {"molecule": "CC(C)N1C(=O)c2ccccc2NS1(=O)=O", "outcome": "inactive"}, {"molecule": "CCNC(=O)NC(=O)C(C#N)=NOC", "outcome": "inactive"}, {"molecule": "CN=C=S", "outcome": "inactive"}, {"molecule": "CSC(=O)c1c(C(F)F)nc(C(F)(F)F)c(C(=O)SC)c1CC(C)C", "outcome": "inactive"}, {"molecule": "CS(=O)(=O)c1ccc(C(=O)C2C(=O)CCCC2=O)c([N+](=O)[O-])c1", "outcome": "inactive"}, {"molecule": "N#CN=C1SCCN1Cc1ccc(Cl)nc1", "outcome": "inactive"}]}]}
